Screening results deposited in PubChem BioAssay by National Center for Advancing Translational Sciences (NCATS).
Pf Dd2 growth: qHTS Primary assay for Inhibitors of Plasmodium falciparum Dd2 growth in vitro | P. falciparum Dd2 growth, SYBR Green, 72 h | Potency, µM (titrated, usually from 28.9 µM), for the others: top-dose activity, negative = inhibition, actives largely listed as inhibitors | hit rate 4.3% among 120,000; active means well fitted inhibition curve with a large enough effect;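 further: plate controls were DMSO vehicle for no effect and reference drug for full effect; nearly all actives have a fitted effect of over 65% in size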
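Readout: SYBR Green fluorescence, 485 nm excitation, 535 nm emission, after ~16 h lysis at 37C. Before that, Dd2-infected red cells (2.5% hematocrit) grew 72 h with compound, 29 uM top final concentration.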
Starred values were filed as active, the others as inactive; i = inactive; [ ] = remark or other dose. Only a selection was taken, and hits are over-represented in it overall. Potency means the concentration at half of the fitted maximal effect.

SMILES	Pf Dd2 growth
CN1C[C@@H](NC(=O)Nc2ccc(Cl)cc2)C[C@H]1c1nc(-c2ccc(F)cc2)no1	14.1µM*
O=C(c1cc(-c2cccc(C(F)(F)F)c2)c2nncn2n1)N1CCOCC1	15.3%
NC(=O)c1cccc(CN2CCC3(CC2)CC(c2cccnc2)=NO3)c1	4.9%
Cc1ccc(C2Cn3nnc(C(=O)N4CCC(C(=O)NCc5cccs5)CC4)c3CO2)cc1 (centres undefined)	i
O=C(c1cccc(C(F)(F)F)c1)N1CCN(C2CCN(Cc3cccnc3)C2=O)CC1 (centres undefined)	-8.4%
COc1cccc(CN(C)S(=O)(=O)c2cccc(C(=O)NCCF)c2)c1	0.3%
CCc1ccc2ncc(C(=O)c3ccc(C)c(C)c3)c(N3CCC(C(N)=O)CC3)c2c1	-34.3%
Cc1nc(-c2ccco2)cc([C@H]2CN3CC[C@H]2C[C@@H]3CNC(=O)C2CC2)n1	i
COc1cc2c(cc1OCc1ccccc1)NC(=O)C21CCN(C(C)=O)CC1	i
Cc1ccc(-n2nc(C)c([C@H]3C=C[C@@H](O)C3)c2C)cc1Cl	i
NC(=O)[C@H](CC1CCCCC1)NC(=O)[C@@H]1CN(C(=O)Nc2ccccc2)CCN1C(=O)C1CCNCC1	7.7%
O=C(O)CCC(=O)N1Cc2ccccc2CC2(CCCN2Cc2ccncc2)C1 (centres undefined)	4.2%
Cc1cc(C(F)(F)F)nn1CC(=O)N1CC(CO)C2(CCNCC2)C1 (centres undefined)	-3.6%
O=C(Cn1ncc2c([nH]c3ccccc32)c1=O)NCC1CCN(Cc2ccc(F)cc2)CC1	i
Cc1nn(-c2ccc(F)cc2)c(Oc2cccc(F)c2)c1CCC(=O)N(C)C(C)C	-17.7%
COc1ccc(C(=O)Nc2ccc([C@@H](O)[C@H]3COCC(=O)N3Cc3ccccc3F)cc2)cc1	i
CCC1CCCCN1CCCNC(=O)c1ccc2c(c1)N(Cc1ccc(Cl)cc1)C(=O)c1ccccc1S2(=O)=O (centres undefined)	3.98µM*
COc1ccc(NC(=O)N(C)CC2CCOCC2)cc1F	i
C[S+](=O)([O-])N1CC2ON=C(C(=O)NCc3cccnc3)C2C1 (centres undefined)	14.1%
O=C(Cc1cccc(Cl)c1)N1CCC(c2nn(Cc3ccccc3)c(=O)[nH]2)CC1	i
NCC(=O)N1CCCC2(Cc3ccccc3CN2C(=O)Cc2cccc(Cl)c2)C1 (centres undefined)	12.6µM*
Cn1cnc(S(=O)(=O)N2CCCC(Cn3c(C4CC4)nc4cccnc43)C2)c1 (centres undefined)	8.1%
O=C(O)c1cccc(C2CCCN(C(=O)c3ccccc3-c3ncn[nH]3)C2)c1 (centres undefined)	-0.5%
COCC(=O)N1CCC(N2C(=O)C3(CCCCC3)C2c2ccccc2)CC1 (centres undefined)	-29.5%
Cc1ccc(NC(=O)Cn2ccn3nc(-c4ccccc4)c(CO)c3c2=O)cc1Cl	2.8%
SMILES	Pf Dd2 growth
CNC(=O)c1cc(-c2cccc(OC)c2OC)cc2c1OCCN2Cc1cccnc1	12.6µM*
CC1=C[C@@H](CO)[C@H](C(C)C)C[C@H]1CC(=O)NCc1ccc(C(F)(F)F)cc1	-13.8%[44.1 µM]
COc1ccccc1CNC[C@H]1O[C@H](Cc2cc(CN3CCOCC3)on2)CC[C@@H]1O	-16.7%[44.1 µM]
Cc1cc(F)ccc1OC1CN(C(=O)c2ccc3c(c2)OCO3)C1	i
Cc1cc2cc(-c3c(C)noc3C)nc(Nc3ccccc3)c2o1	-28.5%[44.1 µM]
Cn1nc(C(=O)N2CCCn3nc(CO)cc3C2)c2ccccc2c1=O	-4.2%
CCC(=O)N1[C@H]2CC[C@@H]1c1cnc(-c3ccc(F)cc3)nc1C2	-15.0%
O=C(C1CC1)N1CC[C@H]2COC(=O)N2c2ccccc2C1	31.1%[44.1 µM]
Cc1ccc2c(c1)N(CCC(=O)NCc1ccccc1Cl)C(=O)CO2	46.4%
Cn1ccnc1CN1CCCC(c2ccc(C(=O)O)cc2)C1 (centres undefined)	-2.9%
N#Cc1cccc(NC(=O)NC[C@H]2C[C@@H]3CCN2C[C@@H]3CN2CCSCC2)c1	-3.5%[44.1 µM]
O=C(CC(F)(F)F)N1CCC(N2C(=O)C3(CCCC3)C2c2ccccc2)CC1 (centres undefined)	6.31µM*
O=C(Cc1c[nH]c2ncc(-c3cccc(Cl)c3)cc12)NCc1cccnc1	4.47µM*
Cc1n[nH]c(C)c1C(N)C(=O)N(C)Cc1ccnc2ccccc12 (centres undefined)	2.8%
Cc1ncoc1C(=O)NCC1Cn2cccc2C(=O)N1CC(C)C (centres undefined)	-1.6%
O=C(CC(c1ccccc1)c1ccccc1Cl)N(Cc1cccnc1)C1CC1 (centres undefined)	12.6µM*
CCc1ccc(-c2nn(CC(=O)Nc3ccccc3)c3c2cnc2ccc(F)cc23)cc1	10.4%
COCC(=O)N[C@H]1C[C@@H](Cc2cc(CO)on2)C1(C)C	-6.2%[44.1 µM]
c1ccc(O[C@H]2COCCN(C3CCOCC3)C2)cc1	i
COc1cc(-c2nc3ncccn3c2Nc2ccc(C)cc2C)ccc1O	12.6µM*
COc1ccc(-c2cnc3[nH]cc(CC(=O)Nc4ccc(OC)nc4)c3c2)cc1	11.2µM*
COc1ccc(-n2nc(C(=O)N(C)c3cccc(C(F)(F)F)c3)c3c4ccccc4n(C)c3c2=O)cc1	8.4%
COc1cc2c(cc1OC)C(C[C@H]1CN(C(=O)c3ccc4c(c3)OCO4)CC[C@H]1CC(=O)O)=NCC2	-12.6%
CC(C)C(=O)N1Cc2ccccc2CC2(CCCCN2Cc2cccnc2)C1 (centres undefined)	12.6µM*
Cc1ccccc1C(=O)Nc1ccc([C@H]2OCC(=O)N(Cc3ccncc3)[C@@H]2CO)cc1	16.5%[44.1 µM]
SMILES	Pf Dd2 growth
OCc1cccc(-c2ccc3ncc(Nc4cccnc4)n3n2)c1	-3.8%[44.1 µM]
O=C1NCCCCCCN(S(=O)(=O)c2ccccc2)[C@H]2CCCC[C@@H]12	i
CC(C)C1CN(c2ccc(C#N)cn2)CCC(=O)N1Cc1ccc(F)cc1 (centres undefined)	-14.3%
COCC1CN(C(C)=O)CC12CCN(S(=O)(=O)c1c(C)noc1C)CC2 (centres undefined)	16.9%
Cc1nc(-c2cccs2)cc([C@H]2CN3CC[C@H]2C[C@@H]3CNC(=O)Nc2cccc(C(F)(F)F)c2)n1	8.91µM*
CN(C)Cc1cc(CC2(NC3CCC3)COC2)no1	9.2%[44.1 µM]
Cc1cccc(C(=O)N2C(C(=O)NCC(C)C)COC23CCN(C(=O)c2ccc(F)cc2)CC3)c1 (centres undefined)	i
O=C(NCc1cccs1)c1cc(-c2cccc(C(F)(F)F)c2)c2nncn2n1	2µM*
CC(C)NC(=O)c1cc(-c2cccc(C(F)(F)F)c2)c2nncn2n1	4.2%
O=c1c2c(CO)c(-c3ccc(F)cc3)nn2ccn1CCOc1ccccc1	i
CCC1(C(=O)NCc2ccc(Cl)cc2)CCCCC(=O)N1 (centres undefined)	7.0%
CC(C)CC(=O)NCCC1CCN(C(=O)Nc2ccccc2)CC1	-13.0%
Cc1cn2nc(C(=O)NCc3ccco3)cc2c(=O)[nH]1	7.6%
Cc1cc(=O)n(CC(=O)Nc2cccc(F)c2)c(-c2ccccc2)n1	i
CC(C)(C)C(=O)N1CCC(F)(c2nc(-c3ccncc3)no2)CC1	-16.2%
